ClpP mod = qHTS Assay for Activators of ClpP | purified B. subtilis ClpP, FRET peptide cleavage, 20 min | AID 651965, 2013 | Potency, µM (series often up to 57.5 µM) | 340,000 compounds, 1.9% hits | ATP-dependent Clp protease proteolytic subunit (Bacillus subtilis (strain 168)), P80244; active = well fitted falling curve with a large enough effect; inconclusive = small, poorly fitted or top-dose-only effect; inactive = no such curve, though single readings can be large or run the other way; note: the source files actives as falling curves though it sought activators and does not explain the sign; nearly all actives have a fitted effect of over 65% in size
Target sequence (P80244 whole entry, looked up): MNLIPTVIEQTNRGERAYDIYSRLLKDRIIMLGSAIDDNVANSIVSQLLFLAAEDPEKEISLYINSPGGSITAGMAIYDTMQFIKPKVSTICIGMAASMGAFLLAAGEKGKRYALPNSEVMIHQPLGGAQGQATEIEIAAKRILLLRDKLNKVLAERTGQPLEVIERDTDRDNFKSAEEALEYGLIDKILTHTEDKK
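Buffer: 100 mM Tris/HCl pH8, 100 mM KCl, 0.05% low protease BSA, 2.5% glycerol, 0.01% Tween-20. ClpP 10 microg/mL final; 20 min RT; delta FRET normalized to ADEP and DMSO controls.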
gsp antag = qHTS for Antagonists of gsp, the Etiologic Mutation Responsible for Fibrous Dysplasia/McCune-Albright Syndrome: qHTS; gsp-mutant cells, cAMP HTRF, 30 min; Potency, µM (top dose mostly 76.9 µM), hits mostly inhibitors; 340,000 compounds, 0.4% hits; AID 624288, 2012; calls by dose curve; cell line not stated here;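 note: intracellular cAMP measured with PDE inhibitor Ro 20-1724 present during compound exposure; nearly all actives have a fitted effect of over 65% in size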
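G418-selected cells were plated in DMEM/10% FBS for 16-24 h at 37C, then treated with compounds plus the PDE inhibitor […] (300 uM solution added) for 30 min at 37C. Intracellular cAMP was measured by HTRF after 30 min lysis at room temperature.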
RXFP1 agonist = qHTS Assay for Agonists of the Relaxin Receptor RXFP1; Potency, µM (highest dose often 57.5 µM), actives largely listed as activators; 370,000 compounds, 0.3% hits; HEK293T-RXFP1 cAMP TR-FRET, 30 min; response scale: percent of porcine relaxin response, buffer zero; active = well fitted activation curve with a large enough effect; inconclusive = small, poorly fitted or top-dose-only effect; note: nearly all actives have a fitted effect of over 60% in size
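cAMP rise read by TR-FRET after 30 min, 37C compound exposure (up to 58 uM) in RXFP1-transfected HEK293 cells with Ro 20174 present. EC50 from Hill-equation fits, with 29 nM porcine relaxin as 100% and buffer as basal.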
Akt phos inh = HTS Assay for Inhibitors of Akt Phophorylation: Primary Screen | Neuro2A IGF-stimulated pAkt S473 HTRF, 20 min; stronger effect = lower value | activity change, % for hits at 50 µM | 360,000 compounds, 0.32% hits | AID 651550, 2012; in the data active = activity change below about -80%; inconclusive = mostly about -51% to -80%
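Neuro2A cells (4,500/well, DMEM with 0.5% FBS) were treated with compound at a single 50 µM final concentration, stimulated with 6 nM IGF for 20 min at 37 °C, and lysed. Phospho-Akt Ser473 was read by HTRF as 665/615 ratio ×10^4.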
gsp agonist = qHTS for Agonist of gsp, the Etiologic Mutation Responsible for Fibrous Dysplasia/McCune-Albright Syndrome: qHTS; gsp mutant cells, cAMP HTRF, 30 min; Potency, µM (highest dose often 76.9 µM), actives largely listed as activators; 340,000 compounds, 0.13% hits; active = well fitted activation curve with a large enough effect; inconclusive = small, poorly fitted or top-dose-only effect, or another doubt; inactive = no such curve, though single readings can be large or run the other way; cell line not stated here;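 note: phosphodiesterase inhibitor Ro 20-1724 added with compounds to block cAMP breakdown; nearly all actives have a fitted effect of over 60% in size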
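Cells stably selected in G418 were plated at 2000/well, grown 16-24 hr, then given compounds in DMSO with the PDE inhibitor […] (300 uM solution added) for 30 min at 37C; cAMP was read by HTRF.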
RXFP1 antagonist = qHTS Assay for Antagonists of the Relaxin Receptor RXFP1. activity change, negative = inhibition, % at 57.5 µM. HEK293-RXFP1, relaxin-stimulated cAMP HTRF, 30 min; stronger effect = lower value. AID 1259400, 2018. 350,000 compounds, 0.59% hits;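 active = activity change of -60% or lower, but not beyond a set lower limit; inconclusive = change between -60% and -40%, or beyond the set limit; inactive = change above -40%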
A number is an active result; n = inactive; u = inconclusive; x = not tested or not shown; [ ] = another dose, or the depositor's remark. A selection: hits, their analogues and other compounds. The true share with any hit is near 2.7%.

SMILES	ClpP mod	gsp antag	RXFP1 agonist	Akt phos inh	gsp agonist	RXFP1 antagonist
Clc1ccc(SCc2cn3cccnc3n2)cc1	n	n	n	n	n	n
c1ccc(Nc2ccc3c4c(cccc24)CC3)cc1	11.2µM	n	n	n	n	n
COc1cccc(C(=O)/C=C/Nc2cc(C)ccc2O)c1	n	u	n	n	u	-78.4
O=C(c1ccc(=O)oc1)N1CCN(c2ccc(F)cc2)CC1	32µM	n	n	n	n	n
Cc1noc(C)c1-c1ccc(C(=O)N2CCN(C)CC2)c2occc12	n	x	x	n	x	x
CN(C)C(CNC(=O)CCc1nc2sc3c(c2c(=O)[nH]1)CCCC3)c1ccccc1 (stereo not given)	28.2µM	n	n	n	n[15.4 µM]	n
Cc1ccc(CS(=O)(=O)c2ncc(Cl)c(C(=O)Nc3nc4ccc(C)cc4s3)n2)cc1	n	x	n	x	x	x
CN(C)CCCNc1cc(-c2ccccc2)nc2cc(-c3cccc(F)c3)nn12	n	n	n	n	n	n
Cc1sc2ncnc(N3CCC(C(=O)Nc4ccc(Cl)c(Cl)c4)CC3)c2c1C	n	n	n	n	n	n
Cc1cc(C(=O)COc2ccccc2C(N)=O)c(C)n1C	28.2µM	n	n	n	n[15.4 µM]	n
CC[N+](C)(C)CCN(Cc1ccc(Cl)cc1)c1ccccn1	28.2µM	n	n	n	n	n
CCC(=O)Nc1c(-c2ccccc2Cl)c(=O)c2ccccc2n1CC	n	n	n	n	15.8µM	n
Cc1ccc(C(=O)Cn2c3[n+](c4ccccc42)CC(O)CS3)cc1 (stereo not given)	n	n	n	n	n[15.4 µM]	n
CC1=CSC2=NS(=O)(=O)CCN12	n	n	n	n	n	n
Cc1nn(C)c(C(=O)N/N=C/c2cccc3ccccc23)c1Cl	14µM	n	n	n	n	n
COc1cc(OC)c(OC)cc1CNC1CCCCCC1	n	n	n	x	n	n
CC1=C(C(=O)OCC2CCCCC2)C(c2ccc(Cl)cc2Cl)CC(=O)N1 (stereo not given)	n	x	n	x	x	x
Cc1cc(C)nc(SCc2nnc(SCc3ccc([N+](=O)[O-])cc3)n2Cc2ccco2)n1	n	n	n	n	u	n
COc1cc(COc2ccc3c(C)c(Cc4ccccc4)c(=O)oc3c2C)cc(OC)c1OC	16µM	n	n	n	n	n
CCN(CC)CCN1C(=O)c2ccccc2NC1c1cc(OC)c(OC)c(OC)c1 (stereo not given)	13µM	n	n	n	n	n
CCCCn1c(=O)nc2n(-c3ccc(Br)cc3)c3ccccc3cc-2c1=O	n	x	n	x	x	x
Cn1nc(C(F)(F)F)c(C#N)c1N1CCN(c2ccc(F)cc2)CC1	14µM	n	n	x	u	n
CCc1ccc(NC(=O)CSc2nnc(-c3ccc(N)cc3)n2C)cc1	n	x	x	x	x	x
O=C(CNC(=O)c1cccc(-n2cccc2)c1)Nc1ccccc1Br	n	x	x	n	n	n
Cc1ccc(NC(=O)c2c(C)oc3ncnc(N4CCCCC4)c23)c(C)c1	n	x	n	x	x	n
SMILES	ClpP mod	gsp antag	RXFP1 agonist	Akt phos inh	gsp agonist	RXFP1 antagonist
N#Cc1c2c(c(Cl)n3c1nc1ccccc13)CCCC2	n	x	x	x	x	x
COc1ccc(OC)c(NC(=O)c2nc(S(=O)(=O)Cc3ccc(F)cc3)ncc2Cl)c1	n	x	n	x	x	-107
Cc1cc2oc(=O)c(CC(=O)O)c(C)c2c2occ(-c3ccccc3)c12	32µM	x	n	x	x	n
Cc1ccnc(NC(c2ccccc2)c2ccc3cccnc3c2O)c1 (stereo not given)	x	n	x	n	u	u
COc1ccc(CCC(=O)N(C)CC(=O)Nc2ccc(N3CCOCC3)cc2)cc1	x	n	n	n	n[15.4 µM]	n
O=C(O)CCNc1ccc(NCCC(=O)O)c2c1C(=O)c1ccccc1C2=O	n	u	n	n	u	-63

High-throughput results: PubChem, National Center for Advancing Translational Sciences (NCATS)
